Assay [1] can be described thus: qHTS RealTime-Glo MT Cell Viability Assay in HepG2 cells - 40 hour (AID 1224870). Also: nearly all actives have a fitted effect of over 50% in size. The gist of the method: (§1)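 Real-time viability: cells seeded at 600 per well together with NanoLuc and cell-permeant prosubstrate, compounds added after 5 h incubation. Luminescence tracked at 0, 8, 16, 24, 32 and 40 h of exposure.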
On the technique in general: Quantitative high-throughput screening tests each substance at several concentrations.

A short description of assay [2]: A CellTox Green Cytotoxicity Assay to monitor cytotoxicity in HEK293 cells - 40 hour (AID 1224871). Also: nearly all actives have a fitted effect of over 45% in size. Also: potency is read from the fitted curve at half-maximal effect. In short, it runs like this: (§2)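 Cells (HEK293, 600/well) and dye reagent are dispensed together. After 5 h at 37 C, 23 nL compound is pinned in. Plates stay at 37 C for 40 h with fluorescence read at 0h, 8h, 16h, 24h, 32h and 40h.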
Assay [3] in a line: qHTS RealTime-Glo MT Cell Viability Assay in HEK293 cells - 16 hour (AID 1224872). Also: nearly all actives have a fitted effect of over 50% in size. Also: potency is read from the fitted curve at half-maximal effect. As to activity change, negative = cytotoxicity: top concentration of the series differs between compounds. The gist of the method: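 Viability tracked continuously by luminescence as live cells reduce a prosubstrate for NanoLuc; HEK293 cells preincubated 5 h, compound-treated at 37 C, and read at 0, 8, 16, 24, 32 and 40 h.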
Assay [4] in a line: qHTS RealTime-Glo MT Cell Viability Assay in HepG2 cells - 8 hour (AID 1224873). Also: nearly all actives have a fitted effect of over 55% in size. Also: potency is read from the fitted curve at half-maximal effect. In short, it runs like this:
as §1

A short description of assay [5]: qHTS RealTime-Glo MT Cell Viability Assay in HEK293 cells - 40 hour (AID 1224874). Also: nearly all actives have a fitted effect of over 50% in size. Also: potency is read from the fitted curve at half-maximal effect. The note with it: RealTime-Glo luminescence; max response: hits give low values. The gist of the method:
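Real-time viability in HEK293: signal arises when living cells convert a prosubstrate for NanoLuc in the medium, so luminescence tracks viable cell number. Compound (23 nL, DMSO) added 5 h post-seeding; kinetic reads at 0–40 h, 37 C.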

Assay [6] in a line: A CellTox Green Cytotoxicity Assay to monitor cytotoxicity in HepG2 cells - 16 hour (AID 1224876). Also: nearly all actives have a fitted effect of over 45% in size. In short, it runs like this: (§3)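 Cells and non-lytic dye reagent are dispensed together (600 HepG2 cells/well) and incubated 5 h before DMSO compound transfer. Kinetic fluorescence is then recorded in the same wells during 40 h at 37 C.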
A short description of assay [7]: qHTS RealTime-Glo MT Cell Viability Assay in HepG2 cells - 32 hour (AID 1224877). Also: nearly all actives have a fitted effect of over 55% in size. In short, it runs like this:
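Viability was tracked continuously by NanoLuc luminescence from prosubstrate reduced by living HepG2 cells, at successive time points over 40 h of compound exposure. Cells with reagent were preincubated 5 h at 37 °C before compound addition.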

The nature of assay [8]: A CellTox Green Cytotoxicity Assay to monitor cytotoxicity in HepG2 cells - 24 hour (AID 1224878). Also: nearly all actives have a fitted effect of over 45% in size. The gist of the method: as §3
A short description of assay [9]: A CellTox Green Cytotoxicity Assay to monitor cytotoxicity in HepG2 cells - 40 hour (AID 1224879). Also: nearly all actives have a fitted effect of over 40% in size. In short, it runs like this:
as §3

Assay [10] in a line: A CellTox Green Cytotoxicity Assay to monitor cytotoxicity in HEK293 cells - 24 hour (AID 1224875). Also: series mostly up to about 77 µM; nearly all actives have a fitted effect of over 45% in size. In short, it runs like this: as §2

“And” between values parts separate entries of the source, which are not always exact repeats. Identical values can stand only once. Results filed as inconclusive are left out. A number with no mark means an inactive call. The source made the active and inactive calls. Calls follow the shape of the dose curve; as a rule, active = well fitted curve in the direction sought with a large enough effect in the repeat runs; inconclusive = weak or mixed curves; inactive = no such curve, though single readings can be large; an effect the other way counts as inactive or inconclusive.
% is scaled to controls: 0 for no effect and ±100 for the full control effect.

Turning to `COc1ccc2c(c1)c(CC(=O)OCC(=O)O)c(C)n2C(=O)c1ccc(Cl)cc1`, the Potency entry in [1], in assay [2], in assay [3], in assay [4], in assay [6] and in [7] was “inactive” throughout. Further, the Potency result in assay [8] and in [9] was “inactive” throughout. In assay [5], the max response was 5.11%.
Take `CC(C)(C)c1ccc(O)c(O)c1`: the Potency result in assay [1], in assay [6] and in assay [9] was “inactive” each time. Also, the Potency in assay [2] was 38.9 µM (active); in assay [3], 25.4 µM (active) and 13.8 µM (active); in [4], 34.7 µM (active); in assay [5], 20.2 µM (active) and 36 µM (active).
As to `O=C(O)CNC(=O)c1ccc([N+](=O)[O-])cc1`, the Potency entry in assay [1], in assay [2], in assay [3], in assay [4], in [10] and in assay [6] was “inactive” throughout. Moreover, the Potency entry in assay [7], in assay [8] and in assay [9] was “inactive” throughout.
As to `Nc1ccccc1S(=O)(=O)O`, the Potency result in assay [1], in assay [2], in [3], in assay [4], in assay [10] and in [6] was “inactive” throughout. The Potency result in [7], in assay [8] and in assay [9] was “inactive” throughout.
Regarding `CC(=O)OCC(=O)[C@@]1(O)CC[C@H]2[C@@H]3CCC4=CC(=O)CC[C@]4(C)[C@H]3C(=O)C[C@@]21C`, the Potency entry in assay [1], in assay [2], in [3], in [4], in assay [10] and in assay [6] was “inactive” each time. Moreover, the Potency entry in assay [7], in assay [8] and in assay [9] was “inactive” throughout.
Consider `CCO[Si](CCC1CCC2OC2C1)(OCC)OCC` (configuration not stated), for which the Potency entry in assay [1], in [2], in assay [3], in assay [4], in assay [10] and in assay [6] was “inactive” each time. Moreover, the Potency entry in assay [7], in assay [8] and in assay [9] was “inactive” each time.
Take `NS(=O)(=O)c1ccccc1Cl`: the Potency result in [1], in assay [2], in assay [3], in assay [4], in [6] and in assay [8] was “inactive” in each case. Further, in assay [9], the Potency entry is “inactive”. Moreover, the max response in assay [5] is -11.8%.
For the molecule `N[C@H]1CN(c2c(F)cc3c(=O)c(C(=O)O)cn(C4C[C@H]4F)c3c2Cl)CC12CC2` (some centres not stated), the Potency entry in assay [1], in [2], in assay [3], in assay [4], in assay [10] and in [6] was “inactive” in each case. In addition, the Potency result in assay [7], in assay [8] and in [9] was “inactive” in each case.
Consider `NCCCNCCSP(=O)(O)O`, for which the activity change, negative = cytotoxic in assay [1] was 0.256% [at 6.97 µM]. In addition, the cytotoxicity increase in assay [2] was -10.4% [at 6.97 µM]; in [6] it was -2.65% [at 6.97 µM]; in assay [9], -11.2% [at 6.97 µM]. Besides, the activity change, negative = cytotoxicity in assay [3] is 0.443% [at 6.97 µM]. For the same molecule, the viability change, negative = cytotoxic in [4] was 0.144% [at 6.97 µM]. Besides, the max response in [5] is 3.52%. In addition, the cytotoxicity in assay [8] is -8.81% [at 6.97 µM].
Consider `CC(=O)CC(C)C`, for which the Potency result in assay [1], in [2], in [3], in [4], in [6] and in [7] was “inactive” in each case. For the same molecule, the Potency entry in [8] and in assay [9] was “inactive” in each case. Also, the max response in assay [5] was 14.5%.
For the molecule `CC(C)(C)NCCNC(C)(C)C`, the Potency result in assay [1], in assay [2], in assay [3], in assay [4], in assay [6] and in assay [7] was “inactive” each time. Also, the Potency result in [8] and in [9] was “inactive” each time. In addition, the max response in assay [5] is -0.754%.
For `NC(CSCC(=O)O)C(=O)O` (configuration not stated), the Potency entry in [1], in [2], in assay [3], in assay [4], in assay [6] and in [7] was “inactive” each time. Further, the Potency entry in [9] is “inactive”. Further, the max response in [5] was 7.24%.
Consider `CCCc1cc(C(N)=S)ccn1`, for which the Potency result in assay [1], in [2], in assay [3], in [4], in assay [6] and in assay [7] was “inactive” throughout. The Potency entry in assay [9] was “inactive”. Moreover, in [5], the max response was 2.82%.
On to `COC(=O)CCSCCC(=O)OC`, for which the Potency result in assay [1], in [2], in assay [3], in assay [4], in assay [10] and in [6] was “inactive” throughout. In addition, the Potency result in assay [7], in assay [8] and in [9] was “inactive” in each case.
Turning to `CCOC(=O)Nc1ccc(NCc2ccc(F)cc2)nc1N`, the Potency entry in assay [1], in assay [2], in [3], in [4], in [6] and in assay [7] was “inactive” throughout. The Potency result in assay [8] and in assay [9] was “inactive” throughout. Also, the max response in assay [5] is -2.14%.
For the molecule `CCCCCCOC(=O)CCCCC(=O)OCCCCCC`, the Potency result in assay [1], in [2], in assay [3], in assay [4], in assay [6] and in assay [7] was “inactive” each time. Further, the Potency entry in [9] is “inactive”. Moreover, in assay [5], the max response is 7.23%.

(Values after PubChem BioAssay (Tox21).)
